# Shown are actives, neighbours in structure and some others; about 3% of the full set was active somewhere.
# BioA inh: inhibitors of Mycobacterium tuberculosis BioA enzyme | inhibition, % at 9.99 µM | 360,000 compounds, 0.096% hits | purified M. tuberculosis BioA enzyme, plate reader; in the data active = inhibition above about 40%
# FadD28 FP inh: inhibitors of Mycobacterium tuberculosis FadD28 bisubstrate binding | FadD28 bisubstrate probe binding, fluorescence polarization | inhibition, % at 12.5 µM | 360,000 compounds, 0.22% hits | AID 588549; in the data active = inhibition above about 8.5%, passing the limit was not always enough
# Rv3671c protease: Rv3671c (M. tuberculosis) protease inhibition; P9WHR9; inhibition, % at 5.96 µM; 320,000 compounds, 0.048% hits; AID 2606; in the data active = inhibition above about 38%;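 also: extracellular domain of Rv3671c used as enzyme; 0% = enzyme with DMSO and 100% = no enzyme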
# Target sequence (P9WHR9 whole entry, looked up, the tested form may be a part): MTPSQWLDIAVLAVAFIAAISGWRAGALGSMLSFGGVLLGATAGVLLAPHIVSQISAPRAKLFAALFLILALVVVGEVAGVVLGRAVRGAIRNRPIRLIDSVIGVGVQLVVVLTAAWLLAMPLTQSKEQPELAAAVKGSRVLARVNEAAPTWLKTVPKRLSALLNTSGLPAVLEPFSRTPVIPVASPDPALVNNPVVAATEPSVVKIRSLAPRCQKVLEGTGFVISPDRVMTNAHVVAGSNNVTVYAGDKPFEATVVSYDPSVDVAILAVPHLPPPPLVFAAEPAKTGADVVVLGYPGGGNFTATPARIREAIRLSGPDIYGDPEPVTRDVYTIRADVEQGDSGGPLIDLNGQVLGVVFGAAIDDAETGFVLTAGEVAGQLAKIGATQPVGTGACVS
# FBA Mtb inh: Mtb fructose-bisphosphate aldolase inhibition. 360,000 compounds, 2.3% hits. purified M. tuberculosis FBA, fluorescence read-out. P9WQA3. inhibition, % at 1 µM;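 also: 0% = vehicle and 100% = reference inhibitor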
# GDH-TPI counter-1: GDH-TPI coupled enzyme inhibition counter-screen. GDH-TPI coupled enzyme counterscreen, NADH absorbance. inhibition, % at 4.8 µM. 360,000 compounds, 1.2% hits. AID 588335; in the data active = inhibition above about 30%;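 also: 0% = DMSO wells and 100% = wells lacking the enzyme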
# Mtb FBA inh conf: Mtb FBA inhibition, confirmed; 5,600 compounds, 78% hits; AID 651616; inhibition, % at 1 µM; purified M. tuberculosis FBA, fluorescence read-out; shares compounds with FBA Mtb inh;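 also: 0% = vehicle wells and 100% = reference inhibitor wells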
# GDH-TPI counter-2: GDH-TPI inhibition counter-screen for FBA inhibitors. shares compounds with FBA Mtb inh. GDH-TPI coupled enzyme counterscreen, fluorescence. inhibition, % at 1 µM. 5,600 compounds, 81% hits. AID 652141; in the data active = inhibition above about 10%
# GDH-TPI dose: inhibits GDH-TPI coupling enzymes in dose response. shares compounds with FBA Mtb inh. GDH-TPI coupled enzyme assay, fluorescence, artifact counterscreen. IC50, µM. 170 compounds, 79% hits; call rule not given here
# An asterisk follows results filed as active; / = not tested or not shown; + = active, no number. Rule as the data show it, unless noted: active = inhibition above about 27%; inactive = the rest.
SMILES,BioA inh,FadD28 FP inh,Rv3671c protease,FBA Mtb inh,GDH-TPI counter-1,Mtb FBA inh conf,GDH-TPI counter-2,others
Cc1cc(OCC(=O)NCc2cccnc2)c2c(C)cc(=O)oc2c1,0.6,0.5,1.6,68.2*,11.8,-6.1,-6.1,
C[C@@H]1CN([C@@H](C)CO)S(=O)(=O)c2ccc(C3=CCCC3)cc2O[C@H]1CN(C)C(=O)c1ccccn1,1.9,/,/,/,/,/,/,
CN(C)CC(=O)Nc1ccc2c(c1)[C@@H]1C[C@H](CC(=O)NC3CCCC3)O[C@H](CO)[C@@H]1O2,-2.9,/,/,/,/,/,/,
Cc1oc2c(c(C)cc3oc(=O)c(CC(=O)NCCC(=O)O)c(C)c32)c1C,-0.9,-2.6,/,30.8*,23.1,159.0*,99.2*,
Cc1cc2c(SCc3ccccc3Cl)nc(N)nc2nc1C,-5.8,0.4,/,85.6*,6.2,18.7,0.7,GDH-TPI dose=1.31*
O=C(COC(=O)c1ccccc1NCCO)NNC(=O)c1cccs1,0.4,-0.3,2.2,59.6*,6.4,+,+,
O=C(N/N=C/c1ccccc1F)c1cc2c(ccc3ccccc32)o1,0.4,-3.2,1.1,30.3*,13.4,54.4*,35.7*,
CCC(C)n1c(=N)c(C#N)cc2c(=O)n3cccc(C)c3nc21 (stereo unspecified),/,-1.1,0.4,19.8,1.2,/,/,
Cn1nc(-c2ccc(Cl)cc2)c2cc(C(=O)N3CCOCC3)sc21,0.2,-0.5,-7.4,4.4,18.8,/,/,
Cc1cc(OCC(=O)Nc2ccc(CN3CCOCC3)cc2)c2c(C)cc(=O)oc2c1,-0.2,-3.1,-5.4,77.5*,-1.5,51.5*,33.5*,
CCc1nnc(NC(=O)c2sc3nc4c(cc3c2N)CCCCCC4)s1,/,0.9,-1.4,60.6*,12.9,6.8,-6.8,
CN1C(=O)c2cc(NC(=O)c3cccc(F)c3)ccc2OC[C@H]2O[C@H](CC(=O)Nc3ccccc3)CC[C@@H]21,1.0,/,/,/,/,/,/,
COC(=O)C1=C(C)NC2=C(C(=O)CCC2)C1c1cccc(C)n1 (stereo unspecified),-0.9,-2.4,-3.2,27.7*,3.5,147.0*,121.1*,
Cc1nc(-c2ccc(NC(=O)/C=C\C(=O)O)cc2)cs1,/,-1.0,-6.5,3.3,-3.2,/,/,
COc1ccc(OC)c(-n2c(N)c(C(=O)NCC3CCCO3)c3nc4ccccc4nc32)c1 (stereo unspecified),-5.5,-4.0,/,4.5,3.4,/,/,
CC(=O)Nc1ccc(S(=O)(=O)C(C#N)c2nc3ccccc3nc2NCCN2CCOCC2)cc1 (stereo unspecified),/,-3.2,-3.4,55.6*,12.9,72.8*,61.7*,
NC(=O)c1ccc(NCCc2cccs2)cc1,4.2,-0.5,/,3.6,/,/,/,
CC(C)(C)C(=O)Nc1sc2c(c1-c1nc3ccccc3[nH]1)CCCC2,-2.0,-2.6,5.0,83.3*,18.9,82.8*,60.9*,
c1ccc(C[n+]2cccc3c4ccccc4ccc32)cc1,6.6,-0.6,5.8,40.5*,5.8,+,+,
CCOC(=O)/C(=C/C=C/c1ccccc1)NC(=O)c1ccccc1,/,-1.8,-5.2,0.9,30.0,/,/,
COc1ccc(CCNc2c3ccccc3nc3ccccc23)cc1OC,1.8,-2.6,3.1,54.7*,21.4,+,+,
CCCNC(=O)c1cn(CC)c2cc(N3CCN(C(=O)c4ccco4)CC3)c(F)cc2c1=O,-0.2,-0.4,-6.5,79.9*,10.3,142.2*,113.0*,
O=C(N[C@H]1CC[C@H](CCNS(=O)(=O)c2ccccc2Cl)O[C@@H]1CO)c1ccc(F)cc1,-2.1,/,/,/,/,/,/,
COCC(=O)Nc1ccc2c(c1)[C@@H]1C[C@H](CC(=O)N3CCN(C)CC3)O[C@H](CO)[C@@H]1O2,-3.0,/,/,/,/,/,/,
CCOC(=O)c1cc2c(=O)n3ccccc3nc2n(C(C)C)c1=NC(=O)c1c(-c2ccccc2Cl)noc1C,/,-2.5,-1.9,17.6,-1.2,/,/,
SMILES,BioA inh,FadD28 FP inh,Rv3671c protease,FBA Mtb inh,GDH-TPI counter-1,Mtb FBA inh conf,GDH-TPI counter-2,others
CN1C(=O)c2cc(NC(=O)Nc3ccc(Cl)cc3)ccc2OC[C@H]2O[C@@H](CC(=O)O)CC[C@H]21,3.1,/,/,/,/,/,/,
N#CC1=C(C2CC2)CC(c2ccccc2)C(C#N)=C1N (stereo unspecified),-1.4,-2.9,-7.2,33.0*,7.8,12.5,-3.9,GDH-TPI dose=>10
Cc1cc(=O)oc2cc(OCCc3ccccc3)ccc12,5.9,0.5,-8.0,68.4*,7.4,11.1,-3.2,GDH-TPI dose=2.49*
Cc1ccc(CCNC(=O)Cn2ccc3cc(S(=O)(=O)N4CCCC4)ccc32)cc1,-0.7,-3.5,-4.4,83.9*,-7.9,44.5*,27.1*,
O=C(O)/C=C/c1cn(-c2ccccc2)nc1-c1cc2ccccc2o1,/,-7.4,-15.9,90.6*,8.6,+,156.8*,
Cc1cc(OCC(=O)NCCc2ccc(S(N)(=O)=O)cc2)c2c(C)c(C)c(=O)oc2c1,-0.2,0.2,-2.6,64.8*,6.7,11.5,-0.6,GDH-TPI dose=1.96*
O=C(Cc1ccccc1)N/N=C/c1ccc2c(c1)OCO2,/,-2.0,-4.9,2.2,13.2,/,/,
O=C(CSc1nc2ccccc2o1)Nc1nc2ccccc2s1,-1.5,-2.8,-13.3,4.9,-5.9,/,/,
Cn1c(=O)n(C)c2cc3[nH]cnc3cc21,1.7,-2.4,3.3,2.5,-3.2,/,/,
CCOc1c2ccc(C(=O)NCc3cc(C(F)(F)F)cc(C(F)(F)F)c3)cc2nn1CCOC,1.5,-2.0,-1.4,43.1*,4.9,104.6*,64.3*,
COc1ccccc1NC(=O)N[C@H]1CC[C@@H](CCn2cc(-c3cccnc3)nn2)O[C@H]1CO,33.5,/,/,/,/,/,/,
CC(=O)Nc1nc2ccc(-c3nc4ccccc4o3)cc2s1,-0.6,-2.1,-24.5,104.8*,23.4,92.4*,75.2*,
c1ccc(C2=NCCCO2)cc1,-0.7,-1.4,/,-0.4,0.4,/,/,
S=C(Nc1ccc(-c2nc3ccccc3[nH]2)cc1)Nc1cccnc1,4.4,-9.5,-3.8,89.2*,11.5,64.2*,59.5*,
CCC(C)NC(=O)c1cnn2c(C)c3c(nc12)CCCC3 (stereo unspecified),/,2.6,7.8,46.5*,15.2,+,+,
CC1(C(=O)N(CC(=O)NC2CCCC2)Cc2ccc(Cl)cc2)CC(=O)N=C2C=CC=CN21 (stereo unspecified),-1.2,0.1,-0.1,89.2*,10.3,+,+,
C[C@]12CCCC(=O)N1CCc1c2[nH]c2ccccc12,0.2,/,/,/,/,/,/,
CO[C@H]1CN(C)C(=O)c2cc(NC(=O)c3nc4ccccc4s3)ccc2OC[C@@H](C)N(Cc2cncnc2)C[C@@H]1C,-0.9,/,/,/,/,/,/,
CCOC(=O)c1nc2c(ccc3ccccc32)cc1C,0.6,-3.4,-3.4,30.8*,3.0,+,168.1*,
O=C(O)c1ccc(/C=N/n2cc(-c3ccccc3)[nH]c2=S)cc1,/,0.0,-2.6,37.4*,9.5,49.6*,38.3*,
CCC1OC2(C)OC(=N)C1(C#N)C(C#N)(C#N)C2c1ccccc1 (stereo unspecified),/,-0.9,-1.7,56.5*,0.7,18.2,-1.7,GDH-TPI dose=3.33*
CCN(CC)Cc1c(O)ccc2c(=O)c(-c3ccccc3Cl)coc12,3.6,-1.2,3.5,84.9*,31.3*,+,+,

# Assay outcomes (PubChem)
